Laboratory results from the supplement of paper PMC10849652.
About 8,800 targets were measured; listed, in parts, are those with a hit and a random draw of the rest. About 0.5% of all pairs of compound and target were hits.

Experiments:
Assay in all cases: log2 fold change, soluble protein after heating vs DMSO (PISA); higher = thermal stabilisation; K562 lysate, 10 uM; active = over 0.2 and 3.5 SD of the protein, either way, in both replicates (recomputed)
[1] = compound: Cc1cn(-c2cc(NC(=O)c3ccc(C)c(Nc4nccc(-c5cccnc5)n4)c3)cc(C(F)(F)F)c2)cn1 [nilotinib]
In short: (§1)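 Thermal stability, expressed as log-two fold change relative to solvent controls, is given from duplicates. Crude K562 extract in PBS pH 7.4 with 1 mM MgCl2, at 1 mg/mL protein, was treated with 10 μM compound for 30 min and heated in aliquots for 3 min across 48°C-58°C. After pooling, adjustment to 0.5% NP-40 at 4°C and centrifugation at 21,000xg for 90 min, supernatant protein was measured by TMTpro 16plex LC-MS/MS with channel sums equalised.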

[2] = compound: Cc1nc(Nc2n[nH]c3c2CN(C(=O)N[C@H](CN(C)C)c2ccccc2)C3(C)C)c2sccc2n1
In short: as §1

[3] = compound: Cc1nc(Nc2ncc(C(=O)Nc3c(C)cccc3Cl)s2)cc(N2CCN(CCO)CC2)n1 [dasatinib]
In short: as §1

[4] = compound: Cc1ncc(-c2ccnc(Nc3ccc(S(C)(=O)=O)cc3)n2)n1C(C)C
In short: as §1

[5] = compound: Cn1cc(-c2ccc3c(c2)CCN3C(=O)Cc2cccc(C(F)(F)F)c2)c2c(N)ncnc21
In short: as §1

[6] = compound: Cn1cc(CNCC2CCN(c3ncc(C(=O)NO)cn3)CC2)c2ccccc21 [quisinostat]
In short: as §1

[7] = compound: Cn1cncc1[C@@](N)(c1ccc(Cl)cc1)c1ccc2c(c1)c(-c1cccc(Cl)c1)cc(=O)n2C [tipifarnib]
In short: as §1

[8] = compound: NC(=O)Nc1cc(-c2cccc(F)c2)sc1C(=O)N[C@H]1CCCNC1
In short: as §1

[9] = compound: NC(=O)c1cnc(N[C@@H]2CCCC[C@@H]2N)nc1Nc1cccc(-n2nccn2)c1
In short: as §1

[10] = compound: NC1(c2ccc(-c3nc4ccn5c(=O)[nH]nc5c4cc3-c3ccccc3)cc2)CCC1
In short: as §1

Measured: log2 fold change

EIF2AK2 (UniProt P19525)
Chain of UniProt P19525 (P19525 whole entry, looked up): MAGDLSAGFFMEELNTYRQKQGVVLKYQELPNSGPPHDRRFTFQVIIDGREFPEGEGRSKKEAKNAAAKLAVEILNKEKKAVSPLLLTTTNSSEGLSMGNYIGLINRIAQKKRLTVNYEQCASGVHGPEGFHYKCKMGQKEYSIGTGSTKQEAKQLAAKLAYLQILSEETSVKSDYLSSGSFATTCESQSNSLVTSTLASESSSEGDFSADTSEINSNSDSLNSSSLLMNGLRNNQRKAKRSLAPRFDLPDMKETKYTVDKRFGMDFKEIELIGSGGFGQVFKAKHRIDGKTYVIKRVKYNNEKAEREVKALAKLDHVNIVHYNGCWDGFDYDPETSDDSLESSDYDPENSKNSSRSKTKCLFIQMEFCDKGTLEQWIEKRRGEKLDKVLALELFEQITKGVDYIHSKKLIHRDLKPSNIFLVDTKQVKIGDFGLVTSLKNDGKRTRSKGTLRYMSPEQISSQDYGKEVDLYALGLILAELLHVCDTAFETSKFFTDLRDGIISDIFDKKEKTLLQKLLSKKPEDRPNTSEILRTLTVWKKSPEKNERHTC
inactive: [1] -0.014 | [2] 0.043 | [3] 0.122 | [4] 0.01 | [5] 0.056 | [6] -0.087 | [7] -0.032 | [8] 0.045 | [9] -0.013 | [10] -0.054

FAM120B (UniProt Q96EK7)
Chain of UniProt Q96EK7 (Q96EK7 whole entry, looked up): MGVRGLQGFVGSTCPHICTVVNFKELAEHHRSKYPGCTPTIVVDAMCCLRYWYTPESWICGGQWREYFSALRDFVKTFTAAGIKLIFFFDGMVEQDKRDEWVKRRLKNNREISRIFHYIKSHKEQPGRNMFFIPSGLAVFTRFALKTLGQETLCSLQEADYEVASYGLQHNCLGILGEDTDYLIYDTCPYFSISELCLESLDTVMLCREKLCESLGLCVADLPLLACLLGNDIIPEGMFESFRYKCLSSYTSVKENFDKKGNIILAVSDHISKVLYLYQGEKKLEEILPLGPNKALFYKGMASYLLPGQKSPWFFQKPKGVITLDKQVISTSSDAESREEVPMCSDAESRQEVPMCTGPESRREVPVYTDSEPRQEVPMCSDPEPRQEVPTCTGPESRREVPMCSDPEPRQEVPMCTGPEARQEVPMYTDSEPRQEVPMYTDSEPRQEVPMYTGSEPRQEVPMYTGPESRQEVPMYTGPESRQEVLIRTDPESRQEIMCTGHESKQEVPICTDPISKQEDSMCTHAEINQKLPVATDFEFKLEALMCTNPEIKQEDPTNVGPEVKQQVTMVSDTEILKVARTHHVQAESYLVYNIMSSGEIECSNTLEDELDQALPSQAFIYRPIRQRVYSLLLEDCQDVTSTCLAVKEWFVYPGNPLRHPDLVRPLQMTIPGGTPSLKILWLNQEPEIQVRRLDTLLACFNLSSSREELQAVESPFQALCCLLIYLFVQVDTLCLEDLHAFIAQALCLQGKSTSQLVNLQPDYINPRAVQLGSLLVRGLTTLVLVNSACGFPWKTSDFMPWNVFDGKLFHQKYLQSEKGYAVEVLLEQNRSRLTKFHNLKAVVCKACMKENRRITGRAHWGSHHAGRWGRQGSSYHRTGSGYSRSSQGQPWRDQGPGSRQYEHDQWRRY
inactive: [1] -0.067 | [2] -0.017 | [3] -0.033 | [4] -0.008 | [5] 0.017 | [6] -0.062 | [7] 0.05 | [8] 0.015 | [9] -0.029 | [10] -0.048

EIF2B5 (UniProt Q13144)
Chain of UniProt Q13144 (Q13144 whole entry, looked up): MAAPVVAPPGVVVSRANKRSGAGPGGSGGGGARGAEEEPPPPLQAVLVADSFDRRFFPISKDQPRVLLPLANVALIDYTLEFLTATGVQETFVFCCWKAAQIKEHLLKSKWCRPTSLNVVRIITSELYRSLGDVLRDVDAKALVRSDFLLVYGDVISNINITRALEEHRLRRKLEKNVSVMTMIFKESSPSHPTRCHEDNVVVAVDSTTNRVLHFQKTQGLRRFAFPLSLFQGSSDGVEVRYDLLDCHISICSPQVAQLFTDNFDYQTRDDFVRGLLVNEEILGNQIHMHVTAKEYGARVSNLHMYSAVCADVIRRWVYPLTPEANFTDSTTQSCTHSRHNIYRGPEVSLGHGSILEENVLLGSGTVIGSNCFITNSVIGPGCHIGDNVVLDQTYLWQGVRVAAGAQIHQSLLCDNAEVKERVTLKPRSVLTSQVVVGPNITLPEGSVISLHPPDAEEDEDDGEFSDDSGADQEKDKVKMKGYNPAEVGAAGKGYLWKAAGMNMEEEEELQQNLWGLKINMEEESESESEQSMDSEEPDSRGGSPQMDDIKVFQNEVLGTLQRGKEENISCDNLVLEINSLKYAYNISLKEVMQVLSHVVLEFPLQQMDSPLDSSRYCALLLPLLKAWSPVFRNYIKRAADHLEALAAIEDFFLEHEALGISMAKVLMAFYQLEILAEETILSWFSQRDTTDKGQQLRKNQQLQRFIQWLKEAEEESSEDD
inactive: [1] -0.004 | [2] 0.037 | [3] -0.015 | [4] 0.008 | [5] 0.01 | [6] -0.002 | [7] -0.006 | [8] 0.038 | [9] -0.01 | [10] -0.011

DSN1 (UniProt Q9H410)
Chain of UniProt Q9H410 (Q9H410 whole entry, looked up): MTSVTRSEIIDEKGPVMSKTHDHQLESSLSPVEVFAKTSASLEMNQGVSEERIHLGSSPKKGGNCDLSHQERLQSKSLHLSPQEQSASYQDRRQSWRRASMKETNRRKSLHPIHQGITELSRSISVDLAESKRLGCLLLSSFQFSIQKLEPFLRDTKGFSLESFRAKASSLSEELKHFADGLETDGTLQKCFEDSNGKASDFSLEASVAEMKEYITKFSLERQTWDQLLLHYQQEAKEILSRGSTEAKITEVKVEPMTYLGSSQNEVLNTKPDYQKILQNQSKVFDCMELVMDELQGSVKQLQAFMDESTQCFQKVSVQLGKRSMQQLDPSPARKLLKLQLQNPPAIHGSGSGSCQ
inactive: [1] -0.006 | [2] 0.023 | [3] -0.022 | [4] 0.001 | [5] 0.011 | [6] -0.015 | [7] -0.015 | [8] 0.05 | [9] 0.014 | [10] 0.031

DYNC1I2 isoform 5 (UniProt Q13409)
Chain of UniProt Q13409 (Q13409 whole entry, looked up): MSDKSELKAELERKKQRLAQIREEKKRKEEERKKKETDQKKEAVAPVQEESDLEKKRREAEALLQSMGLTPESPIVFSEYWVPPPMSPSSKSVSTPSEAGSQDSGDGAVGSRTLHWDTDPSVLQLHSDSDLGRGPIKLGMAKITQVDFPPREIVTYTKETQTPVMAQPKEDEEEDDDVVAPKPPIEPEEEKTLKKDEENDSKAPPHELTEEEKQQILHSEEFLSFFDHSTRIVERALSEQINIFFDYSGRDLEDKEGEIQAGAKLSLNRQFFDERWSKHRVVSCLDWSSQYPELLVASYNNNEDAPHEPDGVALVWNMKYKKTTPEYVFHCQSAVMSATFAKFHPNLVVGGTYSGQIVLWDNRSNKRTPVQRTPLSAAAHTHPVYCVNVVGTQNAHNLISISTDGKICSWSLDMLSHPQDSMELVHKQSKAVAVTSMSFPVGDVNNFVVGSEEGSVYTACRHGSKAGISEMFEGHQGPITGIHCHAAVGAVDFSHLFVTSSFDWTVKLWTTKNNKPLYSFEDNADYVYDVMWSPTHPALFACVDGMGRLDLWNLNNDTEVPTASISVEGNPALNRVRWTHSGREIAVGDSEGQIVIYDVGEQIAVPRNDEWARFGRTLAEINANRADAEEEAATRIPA
inactive: [1] 0.029 | [2] 0.016 | [3] 0.008 | [4] -0.003 | [5] 0.001 | [6] 0.023 | [7] -0.011 | [8] -0.014 | [9] -0.008 | [10] -0.01

FYB1 isoform 3 (UniProt O15117)
Chain of UniProt O15117 (O15117 whole entry, looked up): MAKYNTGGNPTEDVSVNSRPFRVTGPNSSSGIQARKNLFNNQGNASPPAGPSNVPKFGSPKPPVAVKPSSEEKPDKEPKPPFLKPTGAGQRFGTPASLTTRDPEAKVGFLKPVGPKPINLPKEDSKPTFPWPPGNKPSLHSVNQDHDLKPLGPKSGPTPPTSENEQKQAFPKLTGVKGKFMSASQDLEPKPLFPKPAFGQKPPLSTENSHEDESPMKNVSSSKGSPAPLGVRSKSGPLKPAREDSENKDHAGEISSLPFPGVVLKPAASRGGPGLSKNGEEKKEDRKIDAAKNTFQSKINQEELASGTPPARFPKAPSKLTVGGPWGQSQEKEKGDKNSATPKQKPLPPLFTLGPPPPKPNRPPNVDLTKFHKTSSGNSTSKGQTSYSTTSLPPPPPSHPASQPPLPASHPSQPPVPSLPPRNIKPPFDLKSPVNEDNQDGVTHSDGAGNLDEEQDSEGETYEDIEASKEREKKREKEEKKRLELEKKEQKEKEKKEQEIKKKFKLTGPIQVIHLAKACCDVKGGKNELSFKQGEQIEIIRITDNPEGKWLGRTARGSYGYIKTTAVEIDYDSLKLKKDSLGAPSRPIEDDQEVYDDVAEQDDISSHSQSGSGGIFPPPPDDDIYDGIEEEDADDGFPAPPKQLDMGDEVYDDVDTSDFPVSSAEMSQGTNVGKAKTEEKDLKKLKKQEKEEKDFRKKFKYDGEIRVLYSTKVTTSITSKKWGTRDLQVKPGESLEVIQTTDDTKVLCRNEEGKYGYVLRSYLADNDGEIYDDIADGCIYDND
inactive: [1] 0.042 | [2] 0.004 | [3] -0.017 | [4] -0.025 | [5] 0.001 | [6] -0.068 | [7] -0.012 | [8] 0.034 | [9] 0.005 | [10] 0.021
